Compound activity deposited in PubChem BioAssay by National Center for Advancing Translational Sciences (NCATS).
Sfp inh: qHTS Assay for Inhibitors of Bacillus subtilis Sfp phosphopantetheinyl transferase (PPTase). 4'-phosphopantetheinyl transferase ffp (Bacillus subtilis), Q9F4F7. Biochemical Sfp PPTase activity, qHTS. Potency, µM, most hits filed as inhibitors. 3.5% of 310,000 active;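 also: the enzyme is Sfp with the accession as filed and its product quenches rhodamine fluorescence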
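Fluorescence-quenching assay: 15 nM Sfp-PPTase preincubated 15 min at room temperature with compound, then 5 uM rhodamine-CoA and 12.5 uM BHQ-2-labelled YbbR peptide added. Fluorescence (ex 525/em 598 nm) read at start and after 30 min; difference gives rate.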
RORg inh: qHTS for inhibitors of ROR gamma transcriptional activity; Nuclear receptor ROR-gamma (Mus musculus), P51450; Drosophila S2 Gal4-RORgamma UAS-luciferase reporter, 20 h; Potency, µM (series often up to 53.6 µM), most hits filed as inhibitors; 5.4% of 310,000 active; also: nearly all actives have a fitted effect of over 60% in size
Target sequence (P51450 whole entry, looked up, the tested form may be a part): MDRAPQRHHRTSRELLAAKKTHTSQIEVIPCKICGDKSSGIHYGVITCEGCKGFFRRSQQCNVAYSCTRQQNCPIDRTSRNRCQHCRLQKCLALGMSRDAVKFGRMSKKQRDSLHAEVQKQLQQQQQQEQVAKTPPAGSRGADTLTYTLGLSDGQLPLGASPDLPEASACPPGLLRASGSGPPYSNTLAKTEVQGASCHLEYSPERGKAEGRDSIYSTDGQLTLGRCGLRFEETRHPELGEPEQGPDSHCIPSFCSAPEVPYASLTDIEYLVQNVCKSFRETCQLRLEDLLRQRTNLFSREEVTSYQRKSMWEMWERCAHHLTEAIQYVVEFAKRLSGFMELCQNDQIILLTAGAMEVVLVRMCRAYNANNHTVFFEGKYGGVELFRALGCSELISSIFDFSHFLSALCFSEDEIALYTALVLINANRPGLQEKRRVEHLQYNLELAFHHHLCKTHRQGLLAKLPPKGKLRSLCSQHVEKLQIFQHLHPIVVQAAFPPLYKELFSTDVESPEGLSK
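Schneider cells (Drosophila), stable Gal4 DBD–ROR gamma + UAS-luc; 1 hr cmpd preincubation; Cu2+ induction 700 uM final; 20 hr ambient; luminescence.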
PLK1 PBD inh: qHTS for Inhibitors of PLK1-PDB (polo-like kinase 1 - polo-box domain): Primary Screen. Serine/threonine-protein kinase PLK1 (Homo sapiens), P53350. Potency, µM, hits mostly inhibitors. Plk1 PBD binding of FITC phosphopeptide, fluorescence polarization. 2.8% of 360,000 active; also: series mostly up to about 57 µM; nearly all actives have a fitted effect of over 65% in size
ALDH1A1 block: qHTS Assay for Inhibitors of Aldehyde Dehydrogenase 1 (ALDH1A1); Aldehyde dehydrogenase 1A1 (Homo sapiens), P00352; Purified ALDH1A1, NADH fluorescence, propionaldehyde substrate; Potency, µM (titrated, usually from 75.3 µM), hits mostly inhibitors; 7.3% of 220,000 active; active = well fitted inhibition curve with a large enough effect, not every such curve was filed as active; inconclusive = small, poorly fitted or top-dose-only effect, or another doubt; inactive = no such curve, though single readings can be large or run the other way
VP16 counter: VP16 counterscreen qHTS for inhibitors of ROR gamma transcriptional activity | AID 2546, 2010 | 3.5% of 310,000 active | Potency, µM (doses to about 53.6 µM), hits mostly inhibitors | Drosophila S2 Gal4-VP16 UAS-luciferase, luminescence, 20 h;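 also: Gal4-VP16 expression switched on by copper sulfate through the metallothionein promoter; nearly all actives have a fitted effect of over 50% in size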
Numbers stand for hits; i = inactive; ? = inconclusive; nt = no result shown; [ ] = dose if it differs, or a comment. Shown are actives, neighbours in structure and some others; about 12% of the full set was active somewhere. Unless noted, calls follow the shape of the dose curve; as a rule, active = well fitted curve in the direction sought with a large enough effect; inconclusive = small, poorly fitted or top-dose-only effect, or another doubt; inactive = no such curve, though single readings can be large; an effect the other way counts as inactive or inconclusive.

SMILES	Sfp inh	RORg inh	PLK1 PBD inh	ALDH1A1 block	VP16 counter
CCN(CC)c1ccc(C(=O)N/N=C(\C)c2cccnc2)cc1	i	i	i	?	i
CC(C)(C)c1ccc(/C=N/NC(=O)c2ccccn2)cc1	i	10µM	i	i	i
CC(Nc1n[nH]c(=S)[nH]c1=O)C(=O)OCc1ccccc1 (configuration not stated)	i	i	?	?	i
Cc1nc(N2CCOCC2)c2nc(-c3ccccc3)n(CCCN3CCCCC3C)c2n1 (configuration not stated)	i	i	nt	?	i
CC(NCC1(N2CCOCC2)CCCCC1)C(=O)Nc1ccc(Cl)cc1Cl (configuration not stated)	56µM	i	i	i	i
CC(=O)OC[C@@H]1O[C@@H](O/N=C2/C[C@@H](O)[C@@H](O)[C@@H]3[C@H]4C(=O)N(c5ccc(F)cc5F)C(=O)[C@@H]4CC[C@H]23)[C@H](OC(C)=O)[C@H](OC(C)=O)[C@@H]1OC(C)=O	i	i[10 µM]	nt	i[13.5 µM]	i[10 µM]
COc1cccc(/C=N/NC(=O)c2cc3c(OC)cccc3[nH]2)c1OC	i	i	i	i	i
CS(=O)(=O)N1CCCCC1c1cc(C(=O)NCc2ccc(Cl)c(Cl)c2)no1 (configuration not stated)	nt	nt	i	nt	nt
O=C1CCCc2c1sc1nc3n(c(=O)c21)CCCCC3	i	?	i	?	i
Cc1ccc(C2CC2c2n[nH]c(=S)n2-c2cccc(Cl)c2)cc1 (configuration not stated)	i	2.5µM	i	i	7.1µM
c1ccc(-n2nnnc2SCc2cccc3nsnc23)cc1	i	?	i	14µM	i
O=C1CC(N2CCC(c3nc4ccccc4[nH]3)CC2)C(=O)N1c1cccc(F)c1 (configuration not stated)	i	i	i	11.2µM	i
Cc1nc2c(C#N)c[nH]n2c(=O)c1CCO	i	i	9.5µM	nt	i
CCCNC(=O)C1(C)CCCN(Cc2ccc(-c3ccccc3)o2)C1 (configuration not stated)	nt	nt	i	nt	nt
OCC#Cc1ncc(C(F)(F)F)cc1Cl	i	?	i	?	13µM
CCCCC[C@H](O)/C=C/[C@@H]1[C@@H](C/C=C\CCCC(=O)O)[C@@H](O)C[C@@H]1O	i	i	nt	?	i
Nc1nc(SCC(=O)Nc2cc(-c3ccccc3)nn2-c2ccccc2)n[nH]1	i	i	i	10µM	i
CCc1cccc(C)c1NC(=S)NCc1ccc2[nH]c(C)cc2c1	i	4µM	i	i	10µM
CCNC(=S)N1CCC(C(O)(c2ccccc2)c2ccccc2)CC1	i	i	i	i	i
COc1ccc(C2c3cc(OC)c(OC)cc3Cc3c4cc(OC)c(OC)cc4cc[n+]32)cc1OC (configuration not stated)	i	i	nt	i	i
Cc1cc(OC(=O)c2c(F)cc(F)cc2F)nc(C)n1	i	i	21.2µM	i	i
CCN(CC)C(=O)c1nc(-c2cccc3ccccc23)no1	nt	nt	i	nt	nt
Cc1ccc(NC(=O)CN2C(=O)S/C(=C\c3cc(C)n(-c4cccc(C(=O)O)c4)c3C)C2=O)cc1	i	i	i	12.6µM	i
Cc1cccc(NC(=O)/C(=C\c2ccco2)NC(=O)c2cccs2)c1	56µM	i	i	i	i
Cc1nc(Nc2nc3ccccc3o2)nc(C)c1C(=O)Nc1ccc(F)cc1	i	i	i	i	i
SMILES	Sfp inh	RORg inh	PLK1 PBD inh	ALDH1A1 block	VP16 counter
CCCCCCC1CC(=O)NC(=S)N1 (configuration not stated)	i	8.9µM	i	4µM	?
COc1ccc(-c2csc(NC(=S)NC(=O)/C=C/c3ccco3)n2)cc1Br	i	7.9µM	i	i	?
CSCSC1=C(C#N)C(c2ccc(Cl)cc2)C(C(C)=O)=C(C)N1 (configuration not stated)	10µM	14µM	nt	8.9µM	?
CCOC(=O)N/N=C\c1ccc(-c2cc(Cl)ccc2Cl)o1	i	i	i	i	i
Cc1nn(C(C)C(=O)NCCCN2CCCCCC2)c(=O)c2c1sc1ccccc12 (configuration not stated)	i	i	27µM	nt	i
Cc1nc(SCC(=O)Nc2nc3ccccc3s2)c(C#N)c(C)c1C	50µM	0.35µM	i	?	?
CC(C)OC(=O)/C(=C/c1ccco1)c1ccccc1	45µM	?	i	nt	i
COc1ccc(NC(=O)N(C)C[C@H]2Oc3ccc(NC(=O)CCN4CCOCC4)cc3C(=O)N([C@H](C)CO)C[C@@H]2C)cc1	nt	nt	i	nt	nt
c1ccc(CNc2ncncc2-c2ccoc2)cc1	i	i	nt	?	i
C[C@]12O[C@H]1[C@@H](O)C(Br)=C(CO)[C@H]2O	i	i	nt	i	i
CN(C)C(=O)NC(NC(=S)Nc1ccccc1)C(Cl)(Cl)Cl (configuration not stated)	56µM	i	12µM	13µM	i
COc1cccc(NC(=O)Cn2c(CCC(=O)O)ccc2-c2cccs2)c1	i	i	i	?	i
Cc1ccc(S(=O)(=O)N(C)C)cc1NC(=O)Nc1ccccc1	i	i	i	nt	i
O=C1C2CCCCC2C(=O)N1c1ccc(NC2CCCCC2)c([N+](=O)[O-])c1 (configuration not stated)	i	i	i	10µM	i
CCCCn1cnc2cc(C)c(C)cc21	i	3.98µM	i	i	?
Cc1ccccc1-c1cc2nc(NCc3ccc4occc4c3)n(C)c(=O)c2s1	nt	nt	i	nt	nt
CC(=O)Nc1nc2ncc(C=O)nc2c(=O)[nH]1	nt	nt	nt	i[13.5 µM]	nt
Cc1nc(NC(=O)C2CC2)sc1C(=O)Nc1ccccc1	i	?	i	nt	i
CN(C)S(=O)(=O)c1ccc2nnn(O)c2c1	i	i	11µM	i	i
COc1ccc(/C=N/NC(=O)c2[nH]c3ccc(Cl)cc3c2-c2ccccc2)c(C(=O)O)c1OC	i	i	i	nt	i
CO[C@@H](NC(N)=O)C(=O)O	nt	nt	nt	i[13.5 µM]	nt
O=C(Cc1cccs1)N1CCN(c2ccc(F)cc2)CC1	i	i	i	i	i
CC(C)(C)c1ccc(OCC2CO2)cc1 (configuration not stated)	nt	i	nt	i	i
